Assay results reported in PubChem BioAssay (EPA / NIEHS).
Activity calls are given as the source filed them. The calls were made as follows: active = hit-call score of the fitted dose curve at least 0.9, where 1 is the maximum; inactive = score below 0.9.

assay: APR_HepG2_StressKinase_72hr: Apredica 72-hour HepG2 Assay for Stress Kinase (AID 2282921); settings: HepG2 stress kinase (phospho-c-Jun) imaging, actives raise or lower the signal
Experimental: APR_HepG2_72hr is a cell-based, multiplexed-readout assay that uses HepG2, a human liver cell line, with measurements taken at 72 hours after chemical dosing in a 384-well plate.APR_HepG2_StressKinase_72hr is one of 10 assay component(s) measured or calculated from the APR_HepG2_72hr assay. It is designed to make measurements of enzyme activity, a form of enzyme reporter, as detected with fluorescence intensity signals by HCS Fluorescent Imaging technology.Data from the assay component APR_HepG2_StressKinase_72hr was analyzed into 1 assay endpoint. This assay endpoint, APR_HepG2_StressKinase_72hr, was analyzed with bidirectional fitting relative to DMSO as the negative control and baseline of activity. Using a type of enzyme reporter, measures of protein for gain or loss-of-signal activity can be used to understand the signaling at the pathway-level as they relate to the gene . Furthermore, this assay endpoint can be referred to as a primary readout, because this assay has produced multiple assay endpoints where this one serves a signaling function. To generalize the intended target to other relatable targets, this assay endpoint is annotated to the cell cycle intended target family, where the subfamily is stress response.
Cells were treated with dimethyl sulfoxide (DMSO) as a solvent control at a final concentration of 0.5% v/v or with compounds in DMSO with a resulting final DMSO concentration of 0.5% v/v. Compound treatment was done at concentrations of 0.39, 0.78, 1.56, 3.12, 6.24, 12.5, 25, 50, 100, and 200 uM in duplicate on each plate. Cells were treated with compounds for 1, 24, or 72 hr. Carbonyl […] m-chloro-phenylhydrazone (CCCP) and taxol were used as positive controls for mitochondrial function and cytoskeletal stability, respectively; DMSO served as the negative control for this experiment. Cells were fixed by the direct addition of 50 uL formaldehyde in Hank's Balanced Salt Solution (HBSS) to a final concentration of 3.7%. After incubation in the fixation medium for 30 min at room temperature (293-298 K), cells were rinsed twice with HBSS and treated with cell permeabilization buffer (16 uL of 0.5% Triton X-100) for 10 min at room temperature (293-298 K) before labeling. For mitochondrial membrane potential and mitochondrial measurements, pre-fixed cells were incubated with 50 uL of MitoTracker Red CMXRos (Invitrogen) at a concentration of 250 nM for 30 min before fixation. In the remaining cases, post-fixed cells were labeled by incubation with a multiplexed mixture of primary antibodies in HBSS for 60 min at room temperature (293-298 K) to detect immunoreactivity of c-Jun (1:500), phospho-histone H3 (1:100), phospho-histone H2A.x (1:200), p53 (1:400), alpha-tubulin (1:200) and Hoechst 33342 (2 ug/mL). Cells were labeled for multiplexed imaging on two separate plates: a) Hoechst 33342, MitoTracker Red, phospho-histone H3, and alpha-tubulin, and b) Hoechst 33342, phospho-histone H2A.x, and c-Jun. A final rinse with HBSS (50 uL) was performed before analysis. The primary and secondary antibodies for the proteins were phospho-histone H3 (rabbit anti-phospho-histone H3 and FITC-donkey anti-rabbit IgG), phospho-histone H2A.x (mouse anti-phospho-histone H2A.x and FITC-donkey anti-mouse IgG), c-Jun (rabbit anti-phospho-c-Jun and Cy3-donkey anti-rabbit IgG), p53 (sheep anti-p53 and Cy5-donkey anti-sheep IgG), alpha-tubulin (mouse anti-alpha-tubulin and Cy5-donkey anti-mouse IgG). These antibodies are available as the CellCiphr HepG2 assay kit (Millipore).Digital images of each well were captured using a Cellomics ArrayScan VTI (Thermo Scientific Cellomics) (0.8 NA objective, 0.63x optical coupler, and XF-93 filter set) at 20x magnification. The images were acquired using the autofocus feature of the ArrayScan instrument, which entails the following steps. First, the camera focuses on channel 1 (Hoechst 33342), where nuclei are identified. Second, a Z offset of 1 um is used for capturing mitochondria (MitoTracker Red). […]

For `CN(C)c1ccc(C(=C2C=CC(=[N+](C)C)C=C2)c2ccc(N(C)C)cc2)cc1`, which AC50 is on record?
Its AC50 is 40 µM (active).

With `c1ccc2ccccc2c1` as the compound, how does the outcome read?
Its outcome is “inactive”.

Which outcome does the source give for `CCN(CC)C(=O)c1cc(S(=O)(=O)Cc2ccccc2)c(N2CCC(c3ccccc3)CC2)cc1N(CC)CCN(C)C` here?
Its outcome is “inactive”.

For `COc1cc(C(=O)NC2CCN(C)CC2)ccc1Nc1ncc2c(n1)N(C1CCCC1)CC(F)(F)C(=O)N2C`, which outcome is on record?
Its outcome is “inactive”.

For `C[C@]12CC[C@@H]3c4ccc(O)cc4CC[C@H]3[C@@H]1CCC2=O`, which outcome is on record?
The outcome was “inactive”.

Which AC50 does the source give for `CC(C)(C)c1cc(/C=C2\SC(N)=NC2=O)cc(C(C)(C)C)c1O` here?
The AC50 was 60.5 µM (active).

Which outcome does the source give for `CCOC(=O)O[C@H](C)OC(=O)c1ccc2c(c1)cc(C(=O)NC1CCN(C(C)C)CC1)n2Cc1cc(-c2ccc(Cl)s2)on1` here?
The outcome was “inactive”.

For `O=C(O)c1ccccc1C(=O)OCc1ccccc1`, which outcome is on record?
Its outcome is “inactive”.

With `Clc1ccccc1C(c1ccccc1)(c1ccccc1)n1ccnc1` as the compound, how does the AC50 read?
Its AC50 is 29.3 µM (active).

For `Oc1ccccc1`, which outcome is on record?
Its outcome is “inactive”.

Which outcome does the source give for `Cc1cc(F)ccc1-c1cc(N2CC[C@@H](O)[C@H]2CO)ncc1N(C)C(=O)C(C)(C)c1cc(C(F)(F)F)cc(C(F)(F)F)c1` here?
Its outcome is “inactive”.

Which outcome does the source give for `Oc1ccc2ccccc2c1` here?
Its outcome is “inactive”.

Which outcome does the source give for `CCCCOC(=O)c1ccc(O)cc1` here?
The outcome was “inactive”.

With `Clc1cc(Cl)c2c(c1)N=C1CCCCCN1C2` as the compound, how does the outcome read?
Its outcome is “inactive”.

For `CCCCOC(=O)CC(CC(=O)OCCCC)(OC(C)=O)C(=O)OCCCC`, which AC50 is on record?
Its AC50 is 56.4 µM (active).

Which outcome does the source give for `O=C(O)Cn1c(=O)n(Cc2ccc(Br)cc2F)c(=O)c2ccc(Cl)cc21` here?
Its outcome is “inactive”.

Which outcome does the source give for `CC(=O)N1CCN(c2ccc(OC[C@H]3CO[C@](Cn4ccnc4)(c4ccc(Cl)cc4Cl)O3)cc2)CC1` here?
Its outcome is “inactive”.

Which outcome does the source give for `CCCCCCCCOC(=O)c1cc(O)c(O)c(O)c1` here?
The outcome was “inactive”.

With `O=C(OCCCCCCOC(=O)c1ccccc1)c1ccccc1` as the compound, how does the outcome read?
The outcome was “inactive”.

With `CC[C@@H]1C[C@H](N(Cc2cc(C(F)(F)F)cc(C(F)(F)F)c2)C(C)=O)c2cc(C(F)(F)F)ccc2N1C(=O)OC(C)C` as the compound, how does the outcome read?
The outcome was “inactive”.

With `CN1C(=O)CC[C@H]1c1cccnc1` as the compound, how does the outcome read?
Its outcome is “inactive”.

For `O=C(O)c1ccccc1-n1cc(C(=O)O)c(=O)c2cc(Nc3c(F)cc(F)cc3Cl)c(Cl)cc21`, which outcome is on record?
Its outcome is “inactive”.

For `O=CCCCC=O`, which outcome is on record?
Its outcome is “inactive”.

With `COc1cccc([C@H](O)C2CCN(CCc3ccc(F)cc3)CC2)c1OC` as the compound, how does the outcome read?
Its outcome is “inactive”.

With `CC1=CC(=O)/C(=C(/C)O)C(=O)O1` as the compound, how does the outcome read?
The outcome was “inactive”.

With `CCO[Si](CCCNC(N)=O)(OCC)OCC` as the compound, how does the outcome read?
The outcome was “inactive”.

With `CN1C(=O)N(c2ccccc2Br)Cc2cnc(Nc3ccc4c(c3)OCC(CO)O4)nc21` (stereo not given) as the compound, how does the outcome read?
Its outcome is “inactive”.

With `O=c1[nH]sc2ccccc12` as the compound, how does the AC50 read?
Its AC50 is 50.4 µM (active).

With `NCc1cccc(C2CCN(C(=O)c3ccc(C#Cc4ccccc4F)o3)CC2)c1` as the compound, how does the AC50 read?
Its AC50 is 14.3 µM (active).

With `O=C1O[C@H]([C@@H](O)CO)C(O)=C1O` as the compound, how does the outcome read?
Its outcome is “inactive”.

Which AC50 does the source give for `COc1ccc2cc(S(=O)(=O)N[C@H](CC(=O)N[C@H](Cc3ccc(CN4[C@H](C)CCC[C@@H]4C)cc3)C(=O)N(C)C(C)C)c3ccc4c(c3)OCO4)ccc2c1` here?
Its AC50 is 13.6 µM (active).

For `C[C@]12CC[C@@H]3c4ccc(O)cc4CC[C@H]3[C@@H]1CC[C@H]2O`, which outcome is on record?
The outcome was “inactive”.

For `CC/C(=C(/CC)c1ccc(O)cc1)c1ccc(O)cc1`, which AC50 is on record?
The AC50 was 28.7 µM (active).

With `CC(O)CC(C)(C)O` (stereo not given) as the compound, how does the outcome read?
The outcome was “inactive”.

Which outcome does the source give for `CN(C[C@@H](CC[N+]12CCC(C3CCCCC3)(CC1)CC2)c1ccc(Cl)c(Cl)c1)C(=O)c1cc(C(F)(F)F)cc(C(F)(F)F)c1` here?
Its outcome is “inactive”.

With `Cc1c2ccccc2c(C)c2c1ccc1ccccc12` as the compound, how does the AC50 read?
Its AC50 is 6.17 µM (active).

With `OCCO` as the compound, how does the outcome read?
Its outcome is “inactive”.

Which AC50 does the source give for `c1ccc(C[n+]2cccc3ccccc32)cc1` here?
Its AC50 is 25.6 µM (active).

With `c1ccc2n[nH]nc2c1` as the compound, how does the outcome read?
The outcome was “inactive”.

For `CC(C)(O)c1ccc(CNC(=O)c2cccnc2Oc2ccc3nonc3c2)cc1`, which outcome is on record?
Its outcome is “inactive”.
